Source: PubChem
This excerpt belongs to a sample that is enriched for hits.
CBX7 inh = CBX7 chromodomain binding inhibitors, primary screen, biochemical, AlphaScreen; AID 1224903, 2016; Chromobox protein homolog 7 (Homo sapiens), O95931; 1.1% of 66,000 active; normalised signal (fraction of DMSO) (test concentration not listed); AlphaScreen His6-CBX7 / biotin-H3K27me3 peptide binding; active compounds read low; in the data active = normalised signal below about 0.5
Target sequence (O95931 whole entry, looked up): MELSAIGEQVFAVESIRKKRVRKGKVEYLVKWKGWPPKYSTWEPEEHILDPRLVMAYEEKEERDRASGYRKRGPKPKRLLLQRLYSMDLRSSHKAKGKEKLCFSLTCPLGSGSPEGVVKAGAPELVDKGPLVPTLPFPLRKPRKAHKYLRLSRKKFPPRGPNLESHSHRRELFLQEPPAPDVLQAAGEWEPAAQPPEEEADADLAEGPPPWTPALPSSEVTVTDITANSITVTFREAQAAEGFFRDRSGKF
* marks the source's active call; other numbers are inactive results.

SMILES | CBX7 inh
O=C(Nc1nc(-c2ccncc2)cs1)c1ccc(S(=O)(=O)N2CCCCC2)cc1 | 1.02
COC(=O)c1c[nH]n2c(NC3CCCC3)c(-c3cccc(C)c3)nc12 | 0.667
COc1ccccc1NC(=O)c1c(NCc2sccc2C)sc2c1CCCCC2 | 0.551
Cc1onc(-c2c(Cl)cccc2Cl)c1C(=O)NCC1CCCO1 (stereo unspecified) | 0.997
CCCn1cnc2cc(NCc3cccc(OC)c3)ccc21 | 0.563
Cc1ccc(NC(=O)C2c3ccccc3C(=O)N3CCc4ccccc4C23)nc1 (stereo unspecified) | 0.3*
Cc1cc(NC(=O)CSc2nnc(CNC(=O)COc3ccc(Cl)cc3)o2)no1 | 0.207*
CCOC(=O)N1CCC(NC(=O)c2cc3sc(Cl)cc3n2CC)CC1 | 1.03
CCN(CC)S(=O)(=O)c1ccc2c(c1)N(CC(=O)Nc1cccc(C#N)c1)C(=O)CO2 | 1.06
CC(C)(C)N1C(=O)c2ccc(C(=O)Nc3ccc4c(c3)OCO4)cc2C1=O | 1.01
O=[N+]([O-])c1cccc(CN2CCN(Cc3cccnc3)CC2)c1 | 0.824
COc1ccc(OC)c(NCC(O)Cn2c3ccccc3c3ccccc32)c1 (stereo unspecified) | 0.302*
O=C1CC(Nc2ccc(F)cc2)C(=O)N1c1ccccc1 (stereo unspecified) | 1.01
CCOc1ccccc1NC(=O)CSc1nccn1-c1ccc(Cl)cc1 | 0.314*
COc1ccccc1-c1n[nH]c2nc(C)cc(=O)n12 | 0.77
CCCCN(C)S(=O)(=O)c1ccc(C(=O)Nc2nnc(CC)o2)cc1 | 0.394*
Cc1ccc(C2CC(C(F)(F)F)n3nc(CO)cc3N2)cc1 (stereo unspecified) | 0.971
Cc1ccc(Nc2ncc(F)c(Nc3ccc(C)c(C)c3)n2)cc1C | 0.93
O=c1[nH]c2ccc(NCc3ccc(OCc4ccc(Cl)cc4)cc3)cc2[nH]1 | 0.86
Cc1ccccc1NCc1nc2ccccc2n1C | 1.02
COc1cc(OC)cc(-c2nnc(SCC(=O)N3CCc4ccccc43)o2)c1 | 1.05
COCc1nnc(NC(=O)c2ccc(S(=O)(=O)N(C)C3CCCCC3)cc2)o1 | 0.155*
NC(=O)c1ccc(-n2nnnc2SCC(=O)Nc2ccccc2)cc1 | 1.06
COc1cc2c(cc1OC)C1C(C(=O)Nc3ccc(Cl)cn3)c3ccccc3C(=O)N1CC2 (stereo unspecified) | 0.933
COc1ccc(-c2nc(-c3ccccc3)c(-c3ccccc3)[nH]2)cc1O | 0.921
SMILES | CBX7 inh
Fc1cccc(Nc2nc(-c3ccccc3F)nc3ccccc23)c1 | 1.11
Cc1ccn2c(NC3CCCC3)c(-c3ccccn3)nc2c1 | 0.431*
Cc1cc(NC(=O)CNC2CCCCC2)c2ccccc2n1 | 1.02
CC1=C(C(=O)Nc2cccc(C)n2)C(c2cccc(Br)c2)C2=C(CCCC2=O)N1 (stereo unspecified) | 1.66
COc1cc(-c2nc(-c3ccccc3)c(-c3cccs3)[nH]2)cc(OC)c1O | 0.481*
CCN1CCN(c2oc(COc3ccc(F)cc3)nc2C#N)CC1 | 0.94
Cn1cnc2cc(NCc3ccccc3Cl)ccc21 | 0.919
O=C(O)CCc1ccc(-c2ccccc2)n1-c1ccccc1C(F)(F)F | 0.8
Cc1ccc(C)c(-n2c(Cc3cc(=O)[nH]c(=O)[nH]3)nnc2SCC(=O)N2CCCCC2)c1 | 1
COc1ccc(NC2c3ccccc3C(=O)N2Cc2ccccc2Cl)cc1OC (stereo unspecified) | 0.803
Cc1cccn2c(Nc3ccc4c(c3)OCCO4)c(-c3ccc(Cl)cc3)nc12 | 0.479*
Cc1ccc2cc(CCNC(=O)CC3CCCCC3)c(=O)[nH]c2c1 | 1.04
CCCCN(C)S(=O)(=O)c1ccc(C(=O)Nc2nc(-c3ccccn3)cs2)cc1 | 0.0979*
Cc1n[nH]c(C)c1CCCCCCOc1ccc(F)cc1 | 1
COc1cc(OC)cc(-c2nc(-c3ccccc3)c(-c3ccc(F)cc3)[nH]2)c1 | 0.877
COC(=O)CNc1c(-c2ccccn2)nc2ccc(Br)cn12 | 0.0635*
O=C(C1=CCN(S(=O)(=O)c2ccccc2)CC1)N1CCN(c2ccccn2)CC1 | 0.984
Cc1ccc(NC2c3ncccc3C(=O)N2Cc2ccc(F)cc2)cc1C (stereo unspecified) | 0.791
COc1ccc(-n2c3c(cc(C(=O)NCCO)c2=O)C(=O)CC(C)(C)C3)cc1 | 0.984
O=C(NCCCN1CCCC1=O)c1ccc2nc(N3CCOCC3)sc2c1 | 1.2
Cc1cccc(NC(=O)c2ccc(COc3ccc(C(C)(C)C)cc3)cc2)n1 | 1.23
